Only some compounds are listed: those with a hit (about 4.8% of all), similar ones and a draw of the others.
ALR inh = inhibitors of human sulfhydryl oxidase ALR | 3.8% of 290,000 active | AID 485317 | purified ALR, DTT oxidation, H2O2 HRP-luminol luminescence | P55789 | inhibition, % (no concentration beside the values);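 active = mean replicate inhibition above about 79%, with every replicate also reaching it, limit read from the data; inconclusive = only one of the two criteria met; inactive = mean below limit and not every replicate reaching it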
Target sequence (P55789 whole entry, looked up): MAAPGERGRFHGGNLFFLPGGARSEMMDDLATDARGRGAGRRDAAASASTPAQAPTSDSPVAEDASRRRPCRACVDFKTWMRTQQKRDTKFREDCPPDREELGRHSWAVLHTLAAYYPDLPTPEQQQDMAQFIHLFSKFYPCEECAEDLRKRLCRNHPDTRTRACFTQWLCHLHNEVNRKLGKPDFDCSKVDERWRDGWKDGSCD
AI-2 QS modul = modulates the Vibrio harveyi AI-2 quorum sensing system | Vibrio harveyi JMH597 AI-2 luminescence/OD600 ratio, 9 h; hits give low values; strain lacks LuxN and CqsS sensors; 0 = neutral-control median | activity change, % at 7.5 µM | 0.4% of 300,000 active; in the data active = activity change below about -75%, passing the limit was not always enough; inconclusive = no clear call, values can overlap the other calls;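 note: luminescence divided by OD600 gain over 9 h not by final OD600 alone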
HIF act = HIF pathway transcriptional activation; U2OS HRE-luciferase reporter, luminescence; normalized: DMSO 0%, desferrioxamine 100%; activation, % at 7.5 µM (by protocol); 0.32% of 300,000 active;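 active = mean activation of at least 10% of the iron chelator positive control signal, with at least half of replicates also reaching 10%; inconclusive = mean and replicate majority disagree about reaching 10%; inactive = mean and most replicates under 10%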
Mot1-301 SUMO = blocks SUMOylation pathway, rescuing yeast Mot1-301 growth; 1% of 320,000 active; growth rescue, % at 18.8 µM; AID 2716; S. cerevisiae Mot1-301 growth rescue, ATP luminescence, 38.5C; percent above DMSO median, 100 means doubled;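 active = every valid replicate shows activation above 250% relative to neutral control wells; inactive = the rest, any valid replicate at or below 250%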;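 note: OY570 slx delta 5 strain wells were the positive control but not used for scaling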
JMH597 growth rt = retest: inhibitors of Vibrio harveyi JMH597 growth; shares compounds with AI-2 QS modul; OD600 absorbance, 9 h; lacks LuxN and CqsS sensors; growth inhibition, % at 7.5 µM; AID 2726; 1% of 750 active;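 active = every replicate shows growth inhibition above 50%; inconclusive = at least half, but not all, replicates pass that cutoff; inactive = fewer than half of replicates pass it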
BB721 lum counter = retest counter-screen: lowers luminescence of constitutive-QS Vibrio harveyi BB721. shares compounds with AI-2 QS modul. 9 h. inhibition, % at 7.5 µM. 95% of 750 active;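 active = inhibition above about 80% in every replicate, not just on average, limit read from the data; inconclusive = at least half of replicates past the limit, but not all; inactive = fewer than half of replicates past the limit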
BB721 growth = retest Vibrio harveyi BB721 growth inhibition | shares compounds with AI-2 QS modul | OD600 absorbance, 9 h | growth inhibition, % at 7.5 µM | 3% of 750 active;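 active = every replicate shows growth inhibition above 50%; inconclusive = at least half but not all replicates above 50% inhibition; inactive = under half of replicates above 50% inhibition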
JMH597 AI-2 mod = Vibrio harveyi AI-2 signaling luminescence modulation – JMH597 strain, confirmation; shares compounds with AI-2 QS modul; Vibrio harveyi JMH597 AI-2 quorum sensing luminescence, 9 h; luxN and CqsS knockout, AI-2 only; inhibition, % at 7.5 µM; 97% of 750 active; AID 2736;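 active = every replicate shows more than 75% inhibition of signal versus neutral control wells; inconclusive = half to three quarters of replicates exceed 75% inhibition; inactive = fewer than half of replicates exceed 75% inhibition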
Active calls of the source: *; ? = inconclusive; nt = not tested or not shown.

SMILES	ALR inh	AI-2 QS modul	HIF act	Mot1-301 SUMO	JMH597 growth rt	BB721 lum counter	BB721 growth	JMH597 AI-2 mod
c1ccc(NCCCNc2ccccc2)cc1	98.3*	-80.8*	0.1	555.9	0.3	93.1*	3.9	92.6*
C#CCN(Cc1ccccc1)S(=O)(=O)C=C	-0.6	nt	nt	-1.4	nt	nt	nt	nt
CCN(CC)C1CCCCC1NS(=O)(=O)c1ccc(Cl)cc1 (configuration not stated)	-10.5	15.7	0.1	-25.5	nt	nt	nt	nt
CCC(C)c1ccccc1NC(=O)CN(C)CCOc1ccc(Cl)cc1 (configuration not stated)	-39.1	12.1	1.5	-14.4	nt	nt	nt	nt
O=C(CC(=O)Nc1ccccc1F)Nc1ccccc1F	nt	6.8	-0.8	16.1	nt	nt	nt	nt
Cc1nn(CC(=O)Nc2ccc(C(=O)N3CCCC3)cc2)c(=O)c2ccccc12	nt	-82.7*	-0.8	8.0	-28.9	94.5*	-22.2	95.8*
O=C(/C=C/c1cccc(Cl)c1)NCc1ccccc1	1.2	-89.2*	-0.2	-12.6	0.7	96.2*	0.2	96.8*
NS(=O)(=O)c1ccc(NC(=O)CN2C(=O)c3ccccc3C2=O)cc1	-3.9	-84.1*	-0.3	-2.5	23.6	93.0*	11.9	95.6*
O=C(Nc1ccc(Nc2ccccc2)cc1)c1ccc(Cl)cc1[N+](=O)[O-]	26.5	-86.5*	0.3	15.0	51.6	?	20.8	90.5*
O=C(COc1ccc2c3c(c(=O)oc2c1)CCC3)Nc1ccc(CN2CCOCC2)cc1	-1.2	26.6	-0.1	11.1	nt	nt	nt	nt
Clc1cccc(CSc2nnc(-c3c[nH]c4ccccc34)o2)c1	-17.9	-87.8*	0.3	7.5	22.1	93.1*	21.8	95.3*
Cn1c(Nc2ccc(F)cc2)nc2ccccc21	61.5	0.7	0.5	-0.8	nt	nt	nt	nt
c1ccc2c(CSc3nnc(-c4ccncc4)o3)cccc2c1	-6.6	-83.3*	-0.3	-0.2	5.0	94.3*	-7.9	95.6*
CC(C)(C)c1ccc(OCC(=O)NCc2ccco2)cc1	-2.0	?	0.1	7.6	23.8	88.4*	10.0	94.1*
CN(C(=O)C1CCN(S(=O)(=O)c2ccccc2)CC1)c1c(N)n(Cc2ccccc2)c(=O)[nH]c1=O	-9.3	-2.8	1.1	-8.2	nt	nt	nt	nt
COc1ccc(-c2nc(CSCC(=O)NC3CCCc4ccccc43)c(C)o2)cc1 (configuration not stated)	?	54.0	-0.1	1.9	nt	nt	nt	nt
O=C(Cn1cnc2c(nc3n2CCCCC3)c1=O)Nc1cccc(C(F)(F)F)c1	7.3	-86.4*	0.5	-7.8	-9.0	94.7*	5.1	95.8*
O=C(CN1C(=O)c2ccccc2S1(=O)=O)Nc1cccc(S(=O)(=O)N2CCCCC2)c1	5.3	nt	nt	15.8	nt	nt	nt	nt
Cc1nn(CC(=O)Nc2ccc(S(N)(=O)=O)cc2)c(=O)c2ccccc12	-4.1	-83.9*	-8.5	-8.7	-11.4	97.9*	-14.0	98.6*
CSCCC(=O)N1CCCC(N(C)CCc2ccccc2)C1 (configuration not stated)	nt	12.2	0.1	17.4	nt	nt	nt	nt
Cc1c(C(C)NC(=O)c2cc(COc3cccc4cnccc34)on2)cnn1C (configuration not stated)	-70.0	-81.1*	0.5	-4.3	19.2	80.5*	18.3	87.7*
O=[N+]([O-])c1ccccc1S(=O)(=O)N/C(=N/S(=O)(=O)c1ccccc1)c1ccccc1	1.5	nt	nt	-7.6	nt	nt	nt	nt
CC(C)CCNC(=O)CN1C(=O)NC(c2ccccc2)(c2ccccc2)C1=O	nt	-91.8*	-0.2	32.5	7.1	90.2*	7.8	95.3*
O=C(Cc1ccsc1)Nc1ccc(S(=O)(=O)C(F)F)cc1	nt	-86.9*	0.0	4.0	19.0	97.1*	-16.8	99.8*
Cn1nc(C(F)(F)F)c2cc(NC(=O)OCc3ccc(F)cc3)sc21	2.8	-92.8*	-0.4	nt	13.2	98.7*	39.9	98.1*
SMILES	ALR inh	AI-2 QS modul	HIF act	Mot1-301 SUMO	JMH597 growth rt	BB721 lum counter	BB721 growth	JMH597 AI-2 mod
C=CCNC(=O)NC(=O)CN1C(=O)NC(c2ccccc2)(c2ccccc2)C1=O	-4.6	-84.9*	-0.3	4.1	-4.0	93.6*	-9.4	95.7*
O=CN(/C=C1\Sc2ccccc2C1=O)Cc1ccccc1	?	-89.9*	1.1	-6.7	78.0	95.8*	-59.3	97.2*
CN(C)c1nc(N)ncc1-c1ccc(Oc2ccccc2)cc1	0.3	9.0	0.0	41.5	nt	nt	nt	nt
O=C(CNC(=O)N1CC(=O)Nc2ccccc21)Nc1ccc(F)c(Cl)c1	-2.5	32.0	0.7	7.7	nt	nt	nt	nt
C=CCNC(=S)NNC(=O)c1cc(-c2cccnc2)nc2ccccc12	55.5	13.7	-0.3	-32.3	nt	nt	nt	nt
Cc1nc2ccccc2cc1OCc1ccccc1	1.9	-80.8*	1.2	-10.2	24.2	93.5*	?	96.3*
CCN(C(=O)CN1CCCCC1)c1c(N)n(Cc2ccccc2)c(=O)[nH]c1=O	0.8	nt	nt	10.7	nt	nt	nt	nt
COc1ccc(CNC(=O)Nc2ccc(C)cc2)cc1	3.3	-79.0*	1.4	4.5	-0.3	88.3*	-14.1	91.7*
N#Cc1ccsc1NC(=O)CN1CCN(c2ccccc2)CC1	33.4	22.5	-0.2	nt	nt	nt	nt	nt
COc1ccc(CNC(=O)NC2CCCCC2)cc1	nt	-87.4*	1.3	20.9	12.3	92.5*	13.2	94.7*
CC(=O)Nc1ccc2c(c1)N(S(=O)(=O)c1cccs1)CCC2	nt	24.6	-0.4	25.9	nt	nt	nt	nt
COc1ccc(OC)c(NC(=O)CSc2nc3nc(C)cc(C)n3n2)c1	-7.9	nt	nt	-11.7	nt	nt	nt	nt
CCOc1ccc(CNC(=O)CS(=O)(=O)Cc2nc(-c3ccc(OC)cc3)oc2C)cc1	42.4	10.4	-0.3	-18.2	nt	nt	nt	nt
COc1ccc(NCC(=O)Nc2cccc(C(F)(F)F)c2)cc1S(=O)(=O)N1CCOCC1	-1.1	nt	nt	-20.7	nt	nt	nt	nt
CC1CCCC(C)N1/N=C/c1ccc(C(=O)O)cc1 (configuration not stated)	4.1	36.9	-0.1	-11.4	nt	nt	nt	nt
CCn1c2ccc(F)cc2c2nnc(SCCN3CCCCC3)nc21	5.4	27.4	-1.5	419.5	nt	nt	nt	nt
O=C(Cc1ccc(Br)cc1)Nc1ccc(S(=O)(=O)NCC2CCCO2)cc1 (configuration not stated)	3.6	-96.3*	-0.1	-1.8	30.9	99.3*	-173.3	99.5*
O=C(NC1(Cc2ccccc2)CCN(CCCc2ccccc2)C1=O)c1ccccc1 (configuration not stated)	-1.7	nt	nt	11.3	nt	nt	nt	nt
O=C(NCCOc1ccccc1)c1cc2ccccc2o1	-9.7	-81.7*	1.8	-2.0	7.4	87.2*	-6.8	91.9*
COC(=O)c1cccc(NC(=S)Nc2cccc(Cl)c2C)c1	-0.6	7.3	0.5	-11.8	nt	nt	nt	nt
O=C(CSc1n[nH]c(=O)n1C1CC1)Nc1ccc(Cl)c(Cl)c1	-0.1	-82.6*	-0.3	3.8	-16.1	88.3*	-7.2	91.4*
